Results from PubChem BioAssay AID1903 (Southern Research Specialized Biocontainment Screening …, 2009).
Screen size: about 310,000 compounds; about 1,200 (0.39%) were called active. The rule behind the calls is not given here. A selection follows. Results with a measured potency or affinity are listed apart.

Target: Large T antigen (Simian virus 40) (UniProt P03070)
Test: SV40 large T antigen inhibitors, biochemical (AID 1903)
Conditions: SV40 large T antigen ATPase/helicase inhibition assay; at 20 µM; hits give high values

Chain of Large T antigen (Simian virus 40) (P03070 whole entry, looked up): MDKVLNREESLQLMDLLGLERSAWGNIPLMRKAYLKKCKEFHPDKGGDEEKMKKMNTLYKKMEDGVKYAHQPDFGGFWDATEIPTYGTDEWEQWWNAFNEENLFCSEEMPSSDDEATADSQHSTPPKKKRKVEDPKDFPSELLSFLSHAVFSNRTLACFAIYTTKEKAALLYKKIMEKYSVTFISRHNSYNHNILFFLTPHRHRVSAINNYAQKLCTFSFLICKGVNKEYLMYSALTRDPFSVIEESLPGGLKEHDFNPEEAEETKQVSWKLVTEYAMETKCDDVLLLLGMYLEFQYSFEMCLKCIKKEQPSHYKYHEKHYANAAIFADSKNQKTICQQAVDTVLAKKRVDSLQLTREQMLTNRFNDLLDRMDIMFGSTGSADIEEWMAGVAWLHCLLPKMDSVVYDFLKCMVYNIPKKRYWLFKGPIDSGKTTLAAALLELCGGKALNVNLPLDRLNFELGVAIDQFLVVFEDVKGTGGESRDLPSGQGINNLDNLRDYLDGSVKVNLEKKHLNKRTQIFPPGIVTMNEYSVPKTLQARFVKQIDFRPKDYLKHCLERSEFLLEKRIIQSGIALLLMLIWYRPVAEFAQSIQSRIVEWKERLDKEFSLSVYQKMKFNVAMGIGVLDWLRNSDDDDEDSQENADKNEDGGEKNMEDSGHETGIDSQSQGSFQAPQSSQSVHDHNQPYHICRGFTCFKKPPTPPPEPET

inhibition, inactive:
COc1cc(/C=C2/SC(=O)NC2=O)ccc1OC(=O)c1ccco1 15.8%
COc1cc(/C=C2\C(=O)NN(c3ccc(C)cc3)C2=O)cc([N+](=O)[O-])c1O 36.6%
COc1cc(/C=C2\C(=O)N(c3ccc(S(N)(=O)=O)cc3)N=C2C)ccc1OC(=O)c1ccco1 32.1%
COc1cc(/C=C2/C(=O)NN(c3ccc(Cl)cc3)C2=O)cc(Br)c1O 32.1%
COc1cc(/C=C2/C(=O)NN(c3cccc(C)c3)C2=O)cc([N+](=O)[O-])c1O 12.9%
COC(=O)c1ccc(N2NC(=O)/C(=C/c3ccc(OC)c(OC)c3)C2=O)cc1 23.8%
O=C(c1cccc2nc3ccccc3nc12)N1CCOCC1 13.7%
Cc1ccccc1N1C(=O)c2cccc([N+](=O)[O-])c2C1=O 18.8%
Cc1cccn2c(CNCCSc3nccn3C)c(C(=O)N3CCCCC3)nc12 14.5%
O=C(Nc1nncs1)Oc1ccccc1 14.9%
CCCCc1nc(SCC(=O)N2CCCC2)c2c(=O)n(C)c(=O)n(C)c2n1 8.36%
O=C(Nc1ccc(F)cc1)c1ccc(NC(=O)C2CCCO2)cc1 (stereo not given) 1.01%
O=C(NNC(=O)C1CC=CCC1)c1ccccc1O (stereo not given) -2.59%
O=C(Nc1ccc(Oc2ccc(NC(=O)C3CCCO3)cc2)cc1)C1CCCO1 (stereo not given) 5.21%
O=C(Nc1nccs1)C1CC=CCC1 (stereo not given) 2.9%
O=C(Nc1cccc(O)c1)c1ccc(NC(=O)C2CCCO2)cc1 (stereo not given) 12.5%
O=C(Nc1ccc(F)cc1)C1CCCO1 (stereo not given) 22.1%
COc1ccc(OC)c(CC(=O)NC(c2ccccc2)c2ccccc2)c1 5.47%
O=C(N=Nc1c(O)[nH]c2ccccc12)c1cc(-c2ccc(F)cc2)n[nH]1 7.92%
O=C(c1ccncc1)N1CCN(C(=O)c2ccco2)CC1 6.56%
O=S(Cc1cc(Oc2ccccc2)nc(-c2ccccc2)n1)c1ccccc1 (stereo not given) 16.4%
CN1CCN(c2ccc(CNC(=O)c3ccco3)cc2)CC1 9.25%
O=C(CCCN1C(=O)CSc2ncccc21)N1CCN(Cc2ccccc2)CC1 -0.33%
COc1cccc(N/C(SCc2ccccc2F)=C(/C#N)C(=O)NCc2cccs2)c1 2.65%
Cc1ccc2[nH]c(=O)c(CN(Cc3ccccc3)C(=S)NCCCN(C)C)cc2c1 2.51%
NC(=O)c1cc(N)ccc1N1CCCCC1 36%
NC(=O)c1cc(N)ccc1N1CCCC1 18.4%
COc1ccc(N(CC(=O)N2CCCC2)S(=O)(=O)c2ccc(NC(C)=O)cc2)cc1 -2.23%
O=C(CCc1ccccc1)Nc1nc2nc(-c3ccccc3)cc(=O)n2[nH]1 -26.7%
C/C(O)=C(/C#N)c1nc2ccccc2[nH]1 7.8%
C/C(O)=C(\C#N)c1nc2ccccc2[nH]1 1.46%
O=S(=O)(c1cc(-c2nnc(-c3ccc(Br)cc3)o2)ccc1Br)N1CCCCCC1 4.66%
CN(C)c1nn(C(=O)Nc2cccc(C(F)(F)F)c2)cc1-c1ccccc1 23.9%
O=C(Nc1ccc(Cl)cc1Cl)c1ccc(-c2ccccc2)cc1 3.2%
CN1CCN(S(=O)(=O)c2cnccc2N2CCN(c3cccc(Cl)c3)CC2)CC1 25%
Cc1c(C(=O)/C=C/N(C)C)nnn1-c1ccc(F)c(Cl)c1 10.7%
CC(NS(=O)(=O)c1ccc(Br)cc1)C(N)=O (stereo not given) 3.6%
COc1ccc(/C=N/NC(=O)c2ccc(Cn3cc([N+](=O)[O-])cn3)o2)cc1O 17.9%
COc1ccc(/C=N/NC(=O)c2cccc(Br)c2)cc1CN1CCOCC1 4.55%
COc1ccc(/C=N/NC(=O)c2ccccc2O)cc1Cn1cc([N+](=O)[O-])cn1 12.7%
Cc1c(Cl)c([N+](=O)[O-])nn1Cc1ccc(C(=O)N/N=C\c2cccc(Br)c2)o1 -0.98%
COc1ccc(/C=N/NC(=O)c2ccncc2)cc1CN1CCOCC1 14.2%
COc1ccc(/C=N/NC(=O)c2ccc(N)cc2)cc1Cn1cc([N+](=O)[O-])cn1 -3.89%
COc1cc(/C=N\NC(=O)c2ccc(Cn3cc(Br)c([N+](=O)[O-])n3)o2)cc(OC)c1O 32.8%
Cc1c(Cl)c([N+](=O)[O-])nn1Cc1ccc(C(=O)N/N=C\c2ccccn2)o1 6.44%
Cc1ccc([N+](=O)[O-])c(C(=O)N/N=C/c2cccnc2)c1 13.6%
O=[N+]([O-])c1cccc(/C=N/N2CCN(Cc3ccccc3)CC2)c1 16.1%
CN1CCOc2ccc(S(=O)(=O)NCCc3ccc(Cl)cc3)cc21 4.83%
CC(Oc1ccc(Br)cc1)C(=O)NCC(c1cccs1)N1CCOCC1 (stereo not given) 0.98%
O=C(NNc1ccc([N+](=O)[O-])cc1)C1C2CCCCC21 (stereo not given) 2.05%
CC1CCN(S(=O)(=O)c2cccc(C(=O)N(Cc3ccccc3)c3ccccn3)c2)CC1 6.8%
CN(C)/C=C(\C#N)C(=O)Nc1ccc(F)c(Cl)c1 14.7%
CN(C)/C=C(\C#N)C(=O)Nc1ccc(F)cc1 -1.08%
COc1ccc(C)cc1NC(=O)c1ccc2c(O)c(S(=O)(=O)c3ccccc3)c(=O)[nH]c2c1 13.8%
CC(C)(C)c1ccc(OCC(O)CSc2ncn[nH]2)cc1 (stereo not given) 3.06%
COc1ccc2c(c1)C(=O)CC(c1ccccc1F)O2 (stereo not given) 15.3%
COc1ccc2c(c1)C(=O)c1ccccc1CO2 10.1%
O=C1C2C3C=CC(CO)(O3)C2C(=O)N1c1ccccc1-c1ccccc1 (stereo not given) 13.7%
O=C(O)c1c(-c2ccccc2)oc2ccc(O)cc12 15%
CCN(CC)C(=O)c1c(-c2ccccc2)oc2ccc(O)cc12 13.9%
CCn1c(=O)n(CC)c2cc(S(N)(=O)=O)ccc21 3.97%
CCn1c(=O)n(CC)c2cc([N+](=O)[O-])ccc21 -2.72%
O=C(COc1ccccc1Cl)NCc1nc(-c2ccccc2)no1 10.2%
COc1ccc(Nc2nc(N)c([N+](=O)[O-])c(N3CCOCC3)n2)cc1 10.9%
Cc1ccc(Nc2nc(N)c([N+](=O)[O-])c(N3CCOCC3)n2)cc1 9.48%
Cc1cc(/C=C(\C#N)C(=O)O)c(C)n1C1CC1 11.4%
O=C(N/N=C/c1ccc(OCc2ccc(F)cc2)cc1)c1ccccc1 1.09%
Cc1cc(C)c2c(=O)n(CC(=O)N3CCC(Cc4ccccc4)CC3)sc2n1 3.6%
CCOC(=O)C1CCCN(C(=O)Cn2sc3nc(C)cc(C)c3c2=O)C1 (stereo not given) 73.4%
Cc1cccc(N2CCN(C(=O)Cn3nc(C)n4cccc4c3=O)CC2C)c1 (stereo not given) 8.5%
Cc1nn(CC(=O)N2CCC(N3CCCCC3)CC2)c(=O)c2c1sc1ccccc12 17.6%
CN1CCN(c2ccc(Cl)cc2NC(=O)c2ccc(=O)n(C)n2)CC1 22.8%
CC(C)c1ccc2[nH]c(O)c(N=NC(=O)c3cccc(S(=O)(=O)Nc4ccccc4Cl)c3)c2c1 -4.52%
COc1ccccc1C(=O)NNC(=O)c1sccc1-n1cccc1 8.72%
CCN(CC)CCN1c2ccccc2Sc2ccccc21 34.5%
CN(C)CCCN1c2ccccc2Sc2ccccc21 33%
CCCCN(C(=O)c1ccc([N+](=O)[O-])o1)c1c(N)n(CC(C)C)c(=O)[nH]c1=O 20.2%
COc1cccc(-c2cc(C(=O)Nc3cc(C)on3)no2)c1 3.2%
Cc1ccc2oc(=O)c3cnn(CC(=O)NCCCOC(C)C)c3c2c1 5.01%
CCOC(=O)Cc1csc(NC(=O)c2ccc3c(c2)OCO3)n1 -7.42%
COc1ccc(/C=C2/SC(c3ccc(C)cc3)=NC2=O)cc1OC 7.06%
COc1ccc(/C=C2\SC(c3ccc(C)cc3)=NC2=O)cc1OC 4.55%
COc1cc(/C=C2\SC(c3ccc(C)cc3)=NC2=O)cc(OC)c1OC 14.7%
NC1=NC(=O)/C(=C/c2cc(Br)c(O)c(Br)c2)S1 23.3%
O=C(Nc1ccc(CN2CCOCC2)cc1)c1ccc(Br)o1 4.15%
CCCc1nn(-c2cc(Cl)ccc2OC)c2c1C(=O)CC(C)(C)C2 2.88%
CCCC(=O)N(c1ccc2oc(=O)sc2c1)S(=O)(=O)c1cccs1 34.4%
CC(C)C(=O)N(c1ccc2oc(=O)sc2c1)S(=O)(=O)c1cccs1 22.8%
CC(=O)N(c1ccc2oc(=O)sc2c1)S(=O)(=O)c1ccc(C(=O)O)cc1 23.9%
CC(C)C(=O)N(c1ccc2oc(=O)sc2c1)S(=O)(=O)c1ccccc1 25.6%
Cc1ccsc1C(=O)OCC(=O)NCc1ccc2c(c1)OCO2 20.1%
O=C(O)C1CC=CCC1C(=O)N1CCCC1 (stereo not given) -0.98%
O=C1NC(=O)/C(=C\c2ccsc2)N1 2.09%
COCOc1cc(O)c2c(=O)c(OCOC)c(-c3ccc(OCOC)c(OCOC)c3)oc2c1 7.99%
COc1c(-c2ccc(O)c(O)c2)oc2cc(O)cc(O)c2c1=O 9.05%
